Screening data as filed in PubChem.
Rows were chosen to be rich in hits. Some 21% of all compounds tested hit in one or more screens of this group.
CHX counter = Cycloheximide Counterscreen for Small Molecule Inhibitors of Shiga Toxin; cell reporter, cycloheximide protein synthesis inhibition counterscreen; max response, %; actives 12% (n = 300,000); AID 2314, 2010; in the data active = max response mostly above about 13%, no sharp cut-off; inactive = mostly below about 14%; also: read at 38.3 µM for the half of the compounds with a filed dose; 0% is about no effect
Pf growth 96h = Primary qHTS for delayed death inhibitors of the malarial parasite plastid, 96 hour incubation; P. falciparum luciferase reporter growth, 96 h; Potency, µM (series often up to 28.7 µM), without a hit: top-dose activity change, negative = inhibition, actives largely listed as inhibitors; actives 6.9% (n = 320,000); also: potency is read from the fitted curve at half-maximal effect; % is scaled to controls: 0 for no effect and ±100 for the full control effect
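Cell-based qHTS: luciferase-tagged P. falciparum in erythrocytes (2% hematocrit, 0.05% parasitemia final) incubated with compounds for 96 hours, 37 C, 5% CO2; luciferase detection reagent then added and luminescence measured.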
Pf growth 48h = Primary qHTS for delayed death inhibitors of the malarial parasite plastid, 48 hour incubation | actives 5.9% (n = 310,000) | P. falciparum luciferase growth in erythrocytes, 48 h | Potency, µM (doses to about 28.7 µM), for the others: at the top dose activity change, negative = inhibition, actives largely listed as inhibitors; also: potency is read from the fitted curve at half-maximal effect; % is scaled to controls: 0 for no effect and ±100 for the full control effect
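Compounds are pin-transferred into medium, infected erythrocytes (2% hematocrit, 0.1% parasitemia final) are added, and plates sit one parasite generation at 37 C in 5% CO2. Detection reagent is then added and luminescence measured.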
HCMV antiviral = qHTS Assay for inhibitors of the human cytomegalovirus (HCMV); actives 4.5% (n = 410,000); activity change, negative = inhibition, % at 57.5 µM; HFF cells, HCMV-luciferase reporter, 72 h; stronger effect = lower value; AID 1259415, 2018; in the data active = activity change below about -60%; inconclusive = no clear call, values can overlap the other calls; inactive = above about -39%; also: % is scaled to controls: 0 for no effect and ±100 for the full control effect
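Inhibition of viral replication was scored as loss of reporter luminescence in HFFs infected with HCMV-luciferase (MOI 1 PFU/cell) for 72 h; compounds tested at 2 doses, normalized to buffer and Salinomycin controls.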
Shiga inhibitor = A qHTS for Small Molecule Inhibitors of Shiga Toxin; inhibition, % at 38.7 µM; actives 9.2% (n = 290,000); Vero cells, Shiga toxin protein synthesis inhibition reporter; in the data active = inhibition mostly above about 28%, no sharp cut-off; inactive = mostly below about 43%; also: 0% is about no effect
HCV inhibitor = qHTS Assay for Inhibitors of Hepatitis C Virus (HCV); Potency, µM (titrated, usually from 41.8 µM), inactives show at the highest dose activity change, negative = inhibition, actives largely listed as inhibitors; Huh7.5.1 HCVcc-Cre infection, luciferase reporter, 44 h; actives 3.4% (n = 340,000); also: potency is read from the fitted curve at half-maximal effect; % is scaled to controls: 0 for no effect and ±100 for the full control effect
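Cells seeded at 1,000/well and cultured 4 h, then compounds added followed by HCVcc-Cre virus (~0.5 moi). After 44 h further culture, luciferase substrate was added, plates held 15 min at room temperature, and luminescence read for 15 sec.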
An asterisk follows results filed as active; [ ] = remark or other dose. Unless noted, calls follow the shape of the dose curve; as a rule, active = well fitted inhibition curve with a large enough effect; inconclusive = small, poorly fitted or top-dose-only effect, or another doubt; inactive = no such curve, though single readings can be large or run the other way.

`COC(=O)c1sc(NC(=O)c2ccc3c(c2)OCO3)c(C#N)c1C` gave HCMV antiviral -8 and HCV inhibitor 12%.
`CCOC(=O)CNc1c(-c2ccccc2)nc2ccc(Cl)cn12` gave CHX counter 7, Pf growth 96h 93%, Pf growth 48h 40%, HCMV antiviral 44, Shiga inhibitor 25 and HCV inhibitor 15%.
Screening CC(C)(C)NC(=O)c1sccc1C(=O)O returned CHX counter 22*, Pf growth 96h inconclusive, Pf growth 48h 48%, HCMV antiviral -11 and Shiga inhibitor 51*.
For C=CCn1c(C)c(/C=C/c2cc[n+](C)cc2)c2ccccc21 the results were CHX counter -3, Pf growth 96h 4%, Pf growth 48h 0.74µM*, HCMV antiviral -96* and HCV inhibitor inconclusive.
Cc1ccc(CNCC(=O)Nc2ccc(C)cc2Br)cc1 was read as CHX counter 17, Pf growth 96h 23%, Pf growth 48h 17%, HCMV antiviral -64*, Shiga inhibitor -11 and HCV inhibitor 17%.
Screening Cc1ccc(NC(=O)C2CCCN(S(=O)(=O)c3ccc(-n4cnnn4)cc3)C2)cc1 (stereo not drawn) returned CHX counter -4, Pf growth 96h -15%, Pf growth 48h 0%, HCMV antiviral -26, Shiga inhibitor -9 and HCV inhibitor 3%.
Cc1cc(Cl)c(OCCCN2CCCCC2)c(Br)c1 was read as CHX counter 0, Pf growth 96h inconclusive, Pf growth 48h inconclusive, HCMV antiviral inconclusive, Shiga inhibitor 1 and HCV inhibitor inconclusive.
`Cn1c(=O)c(=O)n(C)c2cc(S(=O)(=O)Nc3ccc4c(c3)OCCO4)ccc21` gave CHX counter 62*, Pf growth 96h 36%, Pf growth 48h 3.3µM*, HCMV antiviral -76*, Shiga inhibitor 115* and HCV inhibitor 13%.
CCn1cc(C(=O)N2CCc3ccccc32)c(=O)c2cc(S(=O)(=O)N(C)C3CCCCC3)ccc21 was read as CHX counter -5, Pf growth 96h inconclusive, Pf growth 48h 12µM*, HCMV antiviral 4, Shiga inhibitor -10 and HCV inhibitor inconclusive.
For CCOC(=O)c1c(C)[nH]c(C(=O)Cn2c(=O)c3c(ncn3CC)n(Cc3ccccc3)c2=O)c1C the results were CHX counter -2, Pf growth 96h 10µM*, Pf growth 48h 8.3µM*, HCMV antiviral -4, Shiga inhibitor 24 and HCV inhibitor inconclusive.
For O=C(C1CC=CCC1)N1CCC(CO)(Cc2ccc(Cl)cc2)CC1 (stereo not drawn) the results were CHX counter -1, Pf growth 96h inconclusive, Pf growth 48h inconclusive, HCMV antiviral -13, Shiga inhibitor 6 and HCV inhibitor inconclusive.
`COc1ccc(C(C(=O)NC(C)(C)C)N(Cc2ccc(C)cc2)C(=O)CCC(=O)Nc2cc(C)on2)cc1` (stereo not drawn) gave CHX counter -6, Pf growth 96h 14%, Pf growth 48h 9.3µM*, HCMV antiviral -27, Shiga inhibitor -2 and HCV inhibitor -22%.
For Cc1cc(NC(=O)c2ccc(Cl)cc2)n(-c2ccccc2)n1 the results were CHX counter -3, Pf growth 96h 5%, Pf growth 48h 2%, HCMV antiviral 15, Shiga inhibitor -6 and HCV inhibitor 6%.
`CC(NCC(=O)Nc1ccccc1C(=O)NC1CC1)c1cccc(C(F)(F)F)c1` (stereo not drawn) gave Pf growth 96h inconclusive, Pf growth 48h inconclusive, HCMV antiviral 14 and HCV inhibitor -19%.
Brc1ccc2ncnc(Nc3ccc(N4CCOCC4)cc3)c2c1 was read as CHX counter -2, Pf growth 96h -10%, Pf growth 48h inconclusive, HCMV antiviral -82*, Shiga inhibitor 0 and HCV inhibitor inconclusive.
`Cc1nc2cccnc2n1C1CCN(C(=O)Nc2ccccc2)CC1` gave HCMV antiviral 10.
CC1CC(C)CN(C(=O)c2cccc(S(=O)(=O)N(C)c3ccccc3)c2)C1 (stereo not drawn) was read as Pf growth 96h -22%, Pf growth 48h -2%, HCMV antiviral inconclusive and HCV inhibitor 32µM*.
Screening NS(=O)(=O)c1ccc(CCNc2ncnc3c2cnn3-c2cccc(Cl)c2)cc1 returned HCMV antiviral -23.
Screening COc1ccc(OCC(=O)NNC(=O)c2ccccn2)cc1 returned CHX counter -4, Pf growth 96h 48%, Pf growth 48h inconclusive, HCMV antiviral 83, Shiga inhibitor -18 and HCV inhibitor -9%.
Screening Cc1ccc(/C=N/NC(=O)c2ccncc2)s1 returned CHX counter 15, Pf growth 96h -30%, Pf growth 48h inconclusive, HCMV antiviral inconclusive, Shiga inhibitor 20 and HCV inhibitor -7%.
Screening COc1cc(C2C=C(Nc3ccccc3)C(=O)N2c2ccccc2)ccc1O (stereo not drawn) returned CHX counter 37*, Pf growth 96h inconclusive, Pf growth 48h -4%, HCMV antiviral 17, Shiga inhibitor 57* and HCV inhibitor inconclusive.
For CCOC(=O)c1cc(-c2csc(N/N=C/c3ccccc3Cl)n2)on1 the results were CHX counter -1, Pf growth 96h 2.6µM*, Pf growth 48h inconclusive, HCMV antiviral -10, Shiga inhibitor -12 and HCV inhibitor inconclusive.
CC1CCN(S(=O)(=O)c2ccc3c(c2)N(CC(=O)NC(C)(C)C)C(=O)CS3)CC1 was read as HCMV antiviral 15.
For CC(C)c1ccc(NC(=O)Cn2nnc(C(=O)NCc3ccco3)c2N)cc1 the results were CHX counter 10, Pf growth 96h 12µM*, Pf growth 48h 29%, HCMV antiviral -16, Shiga inhibitor -3 and HCV inhibitor 0%.
`O=C(Nc1cnn(Cc2ccc(F)cc2)c1)c1cc(-c2ccco2)on1` gave CHX counter 12*, Pf growth 96h inconclusive, Pf growth 48h 13%, HCMV antiviral -39, Shiga inhibitor 13 and HCV inhibitor -14%.
For COc1ccc(NC(=O)CN2C(=O)NC(C)(Cc3ccc(OC)c(OC)c3)C2=O)cc1 (stereo not drawn) the results were HCMV antiviral 2.
Screening Nc1c(-c2ccccc2)cnn1-c1cccc(Cl)c1 returned CHX counter 51*, Pf growth 96h 381%, Pf growth 48h 217%, HCMV antiviral 59, Shiga inhibitor 82* and HCV inhibitor -14%.
Screening O=[N+]([O-])c1ccc(O)c(/C=N/n2c(CO)nc3ccccc32)c1 returned CHX counter -3, Pf growth 96h 13µM*, Pf growth 48h inconclusive, HCMV antiviral -13, Shiga inhibitor -2 and HCV inhibitor -3%.
